Results: PubChem BioAssay AID1159580 (chemical genetic matrix, 2015)
The whole screen tested about 5,500 compounds, of which about 2,000 (36%) were called active. Another 18% or so got no clear call; they are omitted. This is one part of the list. Values without a mark were called inactive. No stated cut-off is given here; in the data, active means normalized growth mostly below about 0.91 (no sharp cut-off); inconclusive means no clear call, values can overlap the other calls; inactive means mostly above about 0.92.

Test: chemical genetic growth profiling, strain panel (AID 1159580);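 further: tested at 20 µM; growth read once vehicle control cultures reached saturation at 30 °C; 1 = growth at the plate median or of vehicle wells; lower values mean less growth of the strain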
Conditions: S. cerevisiae deletion strains, growth OD

Question: For `OC[C@H]1OC([S-])[C@H](O)[C@@H](O)[C@@H]1O.[Au+]` (some centres undefined), which normalized growth (locus YAL021C, strain ccr4, hits give low values) is on record?
Answer: 1.03

Question: And the normalized growth (locus YAL026C, strain drs2, hits give low values)?
Answer: 1.03

Question: And the normalized growth (locus YAL030W, strain snc1, hits give low values)?
Answer: 1.03

Question: What about the normalized growth (locus YBL061C, strain skt5, hits give low values) of the same compound?
Answer: 1.02

Question: And the normalized growth (locus YBR009C, strain hhf1, hits give low values)?
Answer: 1.02

Question: And the normalized growth (locus YBR023C, strain chs3, hits give low values)?
Answer: 1.01

Question: And the normalized growth (locus YBR171W, strain sec66, hits give low values)?
Answer: 1.01

Question: What about the normalized growth (locus YBR231C, strain swc5, hits give low values) of the same compound?
Answer: 1.02

Question: And the normalized growth (locus YBR279W, strain paf1, hits give low values)?
Answer: 1.01

Question: And the normalized growth (locus YCL011C, strain gbp2, hits give low values)?
Answer: 1

Question: What about the normalized growth (locus YCL016C, strain dcc1, hits give low values) of the same compound?
Answer: 1

Question: What about the normalized growth (locus YCL069W, strain vba3, hits give low values) of the same compound?
Answer: 1.01

Question: And the normalized growth (locus YCR088W, strain abp1, hits give low values)?
Answer: 1.01

Question: And the normalized growth (locus YDL005C, strain med2, hits give low values)?
Answer: 1.02

Question: What about the normalized growth (locus YDL040C, strain nat1, hits give low values) of the same compound?
Answer: 1.01

Question: What about the normalized growth (locus YDR001C, strain nth1, hits give low values) of the same compound?
Answer: 1

Question: What about the normalized growth (locus YDR069C, strain doa4, hits give low values) of the same compound?
Answer: 1.01

Question: And the normalized growth (locus YDR137W, strain rgp1, hits give low values)?
Answer: 1.03

Question: What about the normalized growth (locus YDR159W, strain sac3, hits give low values) of the same compound?
Answer: 1.06

Question: And the normalized growth (locus YDR195W, strain ref2)?
Answer: 1.03

Question: And the normalized growth (locus YDR297W, strain sur2, hits give low values)?
Answer: 1

Question: What about the normalized growth (locus YDR334W, strain swr1, hits give low values) of the same compound?
Answer: 1.01

Question: What about the normalized growth (locus YDR335W, strain msn5, hits give low values) of the same compound?
Answer: 1.02

Question: What about the normalized growth (locus YDR392W, strain spt3, hits give low values) of the same compound?
Answer: 1.03

Question: And the normalized growth (locus YEL003W, strain gim4, hits give low values)?
Answer: 1.01

Question: What about the normalized growth (locus YEL037C, strain rad23, hits give low values) of the same compound?
Answer: 1.01

Question: And the normalized growth (locus YEL061C, strain CIN8 (second series), hits give low values)?
Answer: 1.01

Question: And the normalized growth (locus YER015W, strain faa2, hits give low values)?
Answer: 1.01

Question: What about the normalized growth (locus YER016W, strain bim1, hits give low values) of the same compound?
Answer: 1.02

Question: What about the normalized growth (locus YER111C, strain swi4, hits give low values) of the same compound?
Answer: 1.01

Question: What about the normalized growth (locus YER155C, strain BEM2 (second series), hits give low values) of the same compound?
Answer: 1.05

Question: And the normalized growth (locus YFR010W, strain ubp6, hits give low values)?
Answer: 1.02

Question: And the normalized growth (locus YGL167C, strain pmr1, hits give low values)?
Answer: 1

Question: What about the normalized growth (locus YGL173C, strain kem1, hits give low values) of the same compound?
Answer: 1.02

Question: What about the normalized growth (locus YGL227W, strain vid30, hits give low values) of the same compound?
Answer: 1.01

Question: What about the normalized growth (locus YGL240W, strain doc1, hits give low values) of the same compound?
Answer: 1.03

Question: What about the normalized growth (locus YGL253W, strain hxk2, hits give low values) of the same compound?
Answer: 1.01

Question: What about the normalized growth (locus YHR013C, strain ard1, hits give low values) of the same compound?
Answer: 1.02

Question: And the normalized growth (locus YHR027C, strain rpn1, hits give low values)?
Answer: 0.992

Question: And the normalized growth (locus YHR030C, strain SLT2, hits give low values)?
Answer: 1.05

Question: And the normalized growth (locus YHR079C, strain IRE1, hits give low values)?
Answer: 1.1

Question: And the normalized growth (locus YHR142W, strain chs7, hits give low values)?
Answer: 0.995

Question: What about the normalized growth (locus YJL092W, strain hpr5, hits give low values) of the same compound?
Answer: 1.01

Question: What about the normalized growth (locus YJL095W, strain BCK1 (second series), hits give low values) of the same compound?
Answer: 1.01

Question: What about the normalized growth (locus YJL095W, strain BCK1, hits give low values) of the same compound?
Answer: 1.08

Question: And the normalized growth (locus YJL115W, strain asf1, hits give low values)?
Answer: 1.01

Question: And the normalized growth (locus YJL129C, strain trk1, hits give low values)?
Answer: 1.01

Question: What about the normalized growth (locus YJL154C, strain vps35, hits give low values) of the same compound?
Answer: 1.01

Question: What about the normalized growth (locus YJL164C, strain tpk1, hits give low values) of the same compound?
Answer: 1.01

Question: What about the normalized growth (locus YJL166W, strain qcr8, hits give low values) of the same compound?
Answer: 1.02

Question: What about the normalized growth (locus YJL187C, strain SWE1, hits give low values) of the same compound?
Answer: 1.02

Question: What about the normalized growth (locus YJR066W, strain TOR1, hits give low values) of the same compound?
Answer: 0.998

Question: And the normalized growth (locus YKL160W, strain elf1, hits give low values)?
Answer: 1

Question: What about the normalized growth (locus YKR026C, strain gcn3, hits give low values) of the same compound?
Answer: 1.01

Question: And the normalized growth (locus YKR091W, strain srl3, hits give low values)?
Answer: 1.01

Question: What about the normalized growth (locus YLL001W, strain dnm1, hits give low values) of the same compound?
Answer: 1.01

Question: What about the normalized growth (locus YLL026W, hits give low values) of the same compound?
Answer: 1.01

Question: What about the normalized growth (locus YLL041C, strain sdh2, hits give low values) of the same compound?
Answer: 0.999

Question: What about the normalized growth (locus YLR027C, strain aat2, hits give low values) of the same compound?
Answer: 1.02

Question: And the normalized growth (locus YLR113W, strain HOG1, hits give low values)?
Answer: 1.17 [resistant] (active)

Question: And the normalized growth (locus YLR221C, strain rsa3, hits give low values)?
Answer: 1.01

Question: And the normalized growth (locus YLR258W, strain gsy2, hits give low values)?
Answer: 1.01

Question: And the normalized growth (locus YLR262C, strain YPT6 (second series), hits give low values)?
Answer: 1

Question: And the normalized growth (locus YLR320W, strain mms22, hits give low values)?
Answer: 1.02

Question: What about the normalized growth (locus YLR342W, strain FKS1, hits give low values) of the same compound?
Answer: 1.01

Question: And the normalized growth (locus YLR357W, strain rsc2, hits give low values)?
Answer: 1.01

Question: What about the normalized growth (locus YLR370C, strain arc18, hits give low values) of the same compound?
Answer: 1.01

Question: And the normalized growth (locus YLR384C, strain iki3, hits give low values)?
Answer: 0.987

Question: And the normalized growth (locus YML120C, strain ndi1, hits give low values)?
Answer: 1.02

Question: What about the normalized growth (locus YMR058W, strain fet3, hits give low values) of the same compound?
Answer: 1.01

Question: And the normalized growth (locus YMR125W, strain sto1, hits give low values)?
Answer: 1.02

Question: What about the normalized growth (locus YMR129W, hits give low values) of the same compound?
Answer: 1.01

Question: What about the normalized growth (locus YMR205C, strain PFK2, hits give low values) of the same compound?
Answer: 1.03

Question: And the normalized growth (locus YMR231W, strain pep5, hits give low values)?
Answer: 1.01

Question: And the normalized growth (locus YNL071W, strain lat1, hits give low values)?
Answer: 1

Question: And the normalized growth (locus YNL183C, strain NPR1, hits give low values)?
Answer: 1.02

Question: What about the normalized growth (locus YNL209W, strain ssb2, hits give low values) of the same compound?
Answer: 1

Question: And the normalized growth (locus YNL248C, strain rpa49, hits give low values)?
Answer: 1.01

Question: And the normalized growth (locus YNL322C, strain KRE1 (second series), hits give low values)?
Answer: 1.01

Question: And the normalized growth (locus YNR049C, strain mso1, hits give low values)?
Answer: 0.997

Question: What about the normalized growth (locus YOR001W, strain rrp6, hits give low values) of the same compound?
Answer: 1.02

Question: And the normalized growth (locus YOR070C, strain gyp1, hits give low values)?
Answer: 1

Question: And the normalized growth (locus YOR080W, strain dia2, hits give low values)?
Answer: 1.01

Question: And the normalized growth (locus YOR083W, strain WHI5, hits give low values)?
Answer: 0.996

Question: What about the normalized growth (locus YOR106W, strain vam3, hits give low values) of the same compound?
Answer: 1.03

Question: What about the normalized growth (locus YOR231W, strain MKK1, hits give low values) of the same compound?
Answer: 1.09

Question: And the normalized growth (locus YOR265W, strain rbl2, hits give low values)?
Answer: 1.01

Question: And the normalized growth (locus YOR270C, strain vph1, hits give low values)?
Answer: 1.27 [resistant] (active)

Question: And the normalized growth (locus YOR290C, strain snf2, hits give low values)?
Answer: 1.01

Question: And the normalized growth (locus YPL051W, strain arl3, hits give low values)?
Answer: 0.994

Question: And the normalized growth (locus YPL078C, strain atp4, hits give low values)?
Answer: 1.03

Question: And the normalized growth (locus YPL106C, strain sse1, hits give low values)?
Answer: 1.01

Question: What about the normalized growth (locus YPL240C, strain hsp82, hits give low values) of the same compound?
Answer: 1.01

Question: And the normalized growth (locus YPL256C, strain CLN2, hits give low values)?
Answer: 1.16
